High-throughput results: PubChem BioAssay, Sanford-Burnham Center for Chemical Genomics
An excerpt weighted towards active compounds, which were near 6.3% of everything screened.
tim23-1 inh = growth inhibitors of tim23-1 mutant yeast, primary screen, luminescence, uHTS; S. cerevisiae tim23-1 growth, BacTiter-Glo luminescence, 24 h; inhibition, % at 20 µM; 330,000 compounds, 1.3% hits; AID 463212, 2010;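 active = growth inhibition of the mutant yeast at or above 50%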;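 also: temperature-sensitive mutant grown at 25 °C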
Mdm2-MdmX inh = inhibitors of human Mdm2-MdmX association, primary screen, cell-based, luminescence, split luciferase, SaOS-2, uHTS; SaOS-2 split-luciferase Mdm2/MdmX complementation; inhibition, % at 8 µM; 330,000 compounds, 3% hits;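 active = inhibition of at least 50% at 8 µM in the primary screen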
Target sequence (O15151 whole entry, looked up): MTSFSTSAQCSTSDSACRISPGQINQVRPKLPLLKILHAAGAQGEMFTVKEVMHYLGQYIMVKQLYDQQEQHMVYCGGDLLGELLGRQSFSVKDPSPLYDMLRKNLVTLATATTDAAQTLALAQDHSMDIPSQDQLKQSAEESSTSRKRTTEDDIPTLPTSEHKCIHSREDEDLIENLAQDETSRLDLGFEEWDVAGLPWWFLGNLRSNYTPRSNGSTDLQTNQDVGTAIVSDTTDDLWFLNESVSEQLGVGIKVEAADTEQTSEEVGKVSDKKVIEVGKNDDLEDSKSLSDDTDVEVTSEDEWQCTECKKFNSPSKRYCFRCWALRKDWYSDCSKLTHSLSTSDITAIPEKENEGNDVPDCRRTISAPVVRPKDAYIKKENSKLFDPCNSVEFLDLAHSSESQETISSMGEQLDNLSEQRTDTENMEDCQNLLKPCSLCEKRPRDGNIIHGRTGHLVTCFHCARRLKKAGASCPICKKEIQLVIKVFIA
Target sequence (Q00987 whole entry, looked up): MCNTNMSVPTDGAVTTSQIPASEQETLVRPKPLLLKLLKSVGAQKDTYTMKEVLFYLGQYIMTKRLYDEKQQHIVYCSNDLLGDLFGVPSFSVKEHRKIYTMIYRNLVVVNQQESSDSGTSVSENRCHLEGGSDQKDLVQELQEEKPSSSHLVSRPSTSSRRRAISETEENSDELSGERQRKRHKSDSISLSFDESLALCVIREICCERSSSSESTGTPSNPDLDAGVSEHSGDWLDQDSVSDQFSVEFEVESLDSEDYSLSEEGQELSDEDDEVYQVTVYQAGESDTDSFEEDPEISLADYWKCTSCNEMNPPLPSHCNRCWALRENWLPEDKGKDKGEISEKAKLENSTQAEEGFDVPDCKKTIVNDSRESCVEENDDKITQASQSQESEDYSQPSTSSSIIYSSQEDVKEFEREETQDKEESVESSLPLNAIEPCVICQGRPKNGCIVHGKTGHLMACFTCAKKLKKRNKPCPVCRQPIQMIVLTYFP
MPTP block = mitochondrial permeability transition pore inhibitors, primary screen, biochemical, isolated mouse mitochondria, absorbance. Ca2+ swelling absorbance, 30 min. inhibition, % at 10 µM. 360,000 compounds, 1.4% hits;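 active = inhibition of 50% or more, scaled per plate between neutral and stimulator controls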
TIM10 inh = growth inhibitors of isogenic TIM10 control yeast, primary screen, counter-screen for tim10-1 yeast inhibitor project, luminescence, uHTS; S. cerevisiae TIM10 strain growth, BacTiter-Glo luminescence, 24 h; inhibition, % at 10 µM; AID 463195, 2010; 330,000 compounds, 1.4% hits;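 active = inhibition of 40% or more at the single tested concentration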;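 also: wild-type TIM10 isogenic control strain grown at permissive 25 °C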
tim10-1 inh = growth inhibitors of tim10-1 mutant yeast, primary screen, luminescence, uHTS | 330,000 compounds, 2.2% hits | AID 463190, 2010 | inhibition, % at 20 µM | S. cerevisiae tim10-1 ts strain growth, BacTiter-Glo, 24 h;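 active = inhibition of at least 40%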;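 also: mutant grown at 25 °C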
Mdm2-MdmX conf = Mdm2-MdmX complex disruptors, retested hits, confirmation, luminescence, single concentration | inhibition, % at 8 µM | 10,000 compounds, 55% hits | Mdm2-MdmX binding, luminescent assay | shares compounds with Mdm2-MdmX inh; in the data active = inhibition above about 40%
FLuc counter = full-length luciferase signal inhibition, confirmation, counter-screen for Mdm2/MdmX interaction inhibitor project, cell-based, single concentration, SaOS-2; SaOS-2 full-length luciferase counterscreen, luminescence; 6,200 compounds, 77% hits; shares compounds with Mdm2-MdmX inh; AID 504607, 2011; inhibition, % at 8 µM;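 active = mean inhibition at 8 µM reaching about 37%, which flags the compound as non-specific, limit read from the data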;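 also: p53-null SaOS-2 cells with luciferase driven by a doxycycline-inducible promoter; compound on cells about two nights before reading with doxycycline added after day one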
A number is an active result; . = inactive; / = no result shown.

SMILES	tim23-1 inh	Mdm2-MdmX inh	MPTP block	TIM10 inh	tim10-1 inh	Mdm2-MdmX conf	others
CC1(C(=O)O)CCCN(C(=O)c2cc3ccccc3s2)C1 (centres undefined)	/	/	.	/	/	/
COc1ccc(CCn2c(=N)c(C(=O)NC3CCCC3)cc3c(=O)n4ccccc4nc32)cc1OC	.	.	.	.	.	/
CSc1ccc(COC(=O)c2cc([N+](=O)[O-])ccc2N2CCOCC2)cc1	.	61	.	.	.	77	FLuc counter=113
COc1ccc2[nH]c3c(c2c1)CCN1C(=O)C(CC(=O)NCC24CC5CC(CC(C5)C2)C4)C[C@H](C(=O)N2CCOCC2)[C@@]31C (some centres undefined)	.	.	.	.	.	/
COc1cc(C(O)c2nc(-c3ccc(C)c(C)c3)cs2)ccc1F (centres undefined)	/	/	.	/	/	/
COc1ccc(S(=O)(=O)N2CCCCC2)cc1NC(=O)c1[nH]c(C)c(C(C)=O)c1C	.	82	.	.	.	59	FLuc counter=43
COc1ccc(Cl)cc1NC(=O)CN(C)C(=O)c1sc2ccccc2c1Cl	.	54	.	.	.	.
CCc1nc2c(OCCC3CCCCC3)cccn2c1N(C)C(=O)c1cccs1	/	/	.	/	/	/
Cc1ccc(C(C)NC(=O)c2cc3cc(Br)ccc3oc2=N)cc1 (centres undefined)	.	51.2	.	.	.	.
Cc1cccc(-n2cc(-c3ccccc3)c3c(N4CCOCC4)ncnc32)c1	.	67	.	.	.	55	FLuc counter=72
Cc1cccc(C)c1NC(=O)C(c1ccc(C#N)cc1)n1c(=O)c(-c2ccccc2)nc2ccccc21 (centres undefined)	/	/	.	/	/	/
O=C(N/N=C/c1ccc(Cl)cc1Cl)c1ccc2nc[nH]c2c1	.	.	.	.	.	/
O=C(NCCCN1CCOCC1)c1ccccc1N1C(=O)[C@@H]2Cc3c([nH]c4ccccc34)C(c3ccccc3)N2C1=O (some centres undefined)	/	/	.	/	/	/
Cc1ccc(C(=O)N/N=C/c2ccc(-c3cccc(C(F)(F)F)c3)o2)cn1	.	58	.	.	.	53	FLuc counter=50
Cc1ccc(-c2nc3ncccc3o2)cc1NC(=O)c1sc2ccccc2c1Cl	.	83	.	.	.	.
O=C(c1cccc(Cl)c1)N1CCN(c2ccccn2)CC1	.	.	.	.	.	/
CC(=O)N1CC2(CC(c3ccccc3C(F)(F)F)=NO2)CN1c1ccc(Cl)cc1 (centres undefined)	/	/	.	/	/	/
COc1ccc(C(O)c2nc(-c3ccccc3C)cs2)cc1 (centres undefined)	/	/	.	/	/	/
CCN(CC)CCNC(=O)c1ccc(NC(=O)c2ccc(COc3ccccc3)cc2)cc1	.	83	.	.	.	.
CCOC(=O)c1c(NC(=O)COC(=O)c2ccc(C)s2)sc2c1CC(C)(C)NC2(C)C	.	.	.	.	.	/
CC(C)(CO)NCc1c(OCc2ccc(Cl)cc2)ccc2ccccc12	.	55	.	.	.	.
CCN1C(=O)N2C[C@H]3CON(C)[C@H]3C[C@H]2c2ccccc21	/	/	.	/	/	/
C#CCOCCOCCOCCNc1nc(N2CCN(C(=O)CCCCCCCCCCNC(=O)Cn3cc(C[C@@H](C)O)nn3)CC2)nc(N2CCN(C(=O)CCCCCCCCCCNC(=O)[C@@H]([C@H](C)CC)n3cc(CCCCCN)nn3)CC2)n1	.	98	.	.	.	77	FLuc counter=.
CCc1nnc(NC(=O)CSc2nnc3c(C)cc4c(C)ccc(C)c4n23)s1	.	60	.	.	.	65	FLuc counter=58
CN1CCN(C(=S)c2cn(Cc3ccccc3)c3ccccc23)CC1	.	.	.	.	.	/
SMILES	tim23-1 inh	Mdm2-MdmX inh	MPTP block	TIM10 inh	tim10-1 inh	Mdm2-MdmX conf	others
CC(=O)C(C(c1ccccc1)c1c[nH]c2ccccc12)[N+](=O)[O-] (centres undefined)	.	53	.	.	.	61	FLuc counter=57
OC[C@@H]1CN(Cc2ccncc2)C[C@H](n2cnc3c(N4CCOCC4)ncnc32)O1	/	/	.	/	/	/
CCCc1cn(CC(C)n2c(=O)c3ccccc3n2Cc2cc(C(C)C)no2)nn1 (centres undefined)	/	/	.	/	/	/
CC(C)Cn1c2c(c(=O)[nH]c1=O)C(C(F)(F)F)(C(F)(F)F)N=C(CCC1CCCCC1)N2	.	52	.	.	.	71	FLuc counter=52
O=C(Cc1ccccc1)Nc1scc(-c2ccccc2)c1C(=O)N1CCOCC1	.	.	.	.	.	/
COc1ccc(/C=C/c2cc[n+](C(=O)Cc3ccccc3)cc2)cc1	.	63	.	.	.	52	FLuc counter=45
COc1ccc(CNC(=O)Cn2ncn3c(cc4ccccc43)c2=O)cc1	.	67	.	.	.	.
O=c1c2ccc([N+](=O)[O-])cc2ncn1CCOc1cccc(Br)c1	.	.	.	.	.	/
COc1ccc2cc(C(=O)N3CCN(c4ccccc4F)CC3)[nH]c2c1	.	.	.	.	.	/
CC1CCCCc2nc3c(c(=O)n21)CCCC3 (centres undefined)	/	/	.	/	/	/
CCOC(=O)[C@]12CCC=C1N(Cc1cccc3ccccc13)C(=O)[C@H](CC(=O)NCc1ccc(C)o1)C2	/	/	.	/	/	/
O=C(c1cc([N+](=O)[O-])ccc1N1CCOCC1)N1CCN(c2ccccc2)CC1	.	58	.	.	.	77	FLuc counter=95
CC1Oc2ccccc2N(CC(=O)NC2CCCC2)C1=O (centres undefined)	.	.	.	.	.	/
COc1ccc(C(NC(C)=O)c2cc(Cl)c3cccnc3c2O)cc1 (centres undefined)	.	76	.	.	.	71	FLuc counter=.
CCn1c(=O)c(CCC(=O)N2CCN(c3ccccn3)CC2)c(C)c2c(C)nn(-c3cccc(C)c3)c21	.	53	.	.	.	.
Oc1ccc(Br)cc1/C=N/Nc1nc(N2CCCCC2)nc(N2CCOCC2)n1	.	.	/	.	.	/
CCc1nc2ccc(C(=O)NCc3ccccc3OC)cn2c1N(CC)Cc1cccc(Br)c1	/	/	.	/	/	/
CCCCCC(=O)N1C[C@H](O)[C@@H](n2cc(C3CC3)nn2)C[C@@H]1c1ccc(Cl)cc1	/	/	.	/	/	/
O=C(Nc1ccc2c(c1)CCC2)c1cnn2c1NC(c1ccco1)CC2C(F)(F)F (centres undefined)	.	88	.	.	.	54	FLuc counter=79
O=C(Cn1cnc2c(nnn2-c2cccc(F)c2)c1=O)Nc1ccc2c(c1)OCCO2	.	52	.	.	.	.
CCN(CC)CCN1c2ccccc2Sc2ccc3ccccc3c21	.	56	.	.	.	.	FLuc counter=75
C=CCn1c(SCC(=O)Nc2ccc(O)cc2)nc2sc(C)c(C)c2c1=O	/	/	.	/	/	/
COC(=O)N1C(=O)[C@@](c2ccc(OC)cc2)(C(C)C)N1C(=O)OC	.	51	.	.	.	.
